Assay outcomes (PubChem BioAssay)
Pf growth 96h: P. falciparum growth inhibition at 96 hours. Potency, µM (doses to about 28.7 µM), inactives show top-dose activity change, negative = inhibition, most hits filed as inhibitors. P. falciparum luciferase reporter growth, 96 h. AID 504834. actives 6.9% (n = 320,000); also: % is scaled to controls: 0 for no effect and ±100 for the full control effect
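Two-generation exposure (96 h) targets delayed-death phenotype. Reporter parasites carrying integrated firefly luciferase, in red cells at 2% hematocrit and 0.05% parasitemia final, kept at 37 C, 5% CO2; luminescence loss indicates inhibition.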
AMA1-RON2 inh: disrupts binding of P. falciparum AMA1 to RON2; AlphaScreen AMA1-biotinylated RON2 peptide binding; Potency, µM (highest dose often 58.2 µM), without a hit: top-dose activity change, negative = inhibition, hits mostly inhibitors; actives 0.2% (n = 360,000); AID 720542;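 also: 0% = vehicle wells and -100% = peptide control; nearly all actives have a fitted effect of over 45% in size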
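AMA1 (3D7) with his tag at 25 nM final met compounds first, then biotinylated RON2 peptide at 25 nM; detection used donor plus acceptor beads, 10 µg/mL apiece, read by AlphaScreen after 30 min at room temperature.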
Pf growth 48h: P. falciparum growth inhibition at 48 hours (one generation) | actives 5.9% (n = 310,000) | AID 504832 | P. falciparum luciferase growth in erythrocytes, 48 h | Potency, µM (doses to about 28.7 µM), without a hit: at the top dose activity change, negative = inhibition, hits mostly inhibitors; also: % is scaled to controls: 0 for no effect and ±100 for the full control effect
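Luciferase-expressing P. falciparum in infected erythrocytes (2% hematocrit, 0.1% parasitemia final) in RPMI 1640/0.5% Albumax were exposed to compound for 48 hours at 37 C, 5% CO2; growth read as luminescence.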
Sm TGR inh: inhibitors of Schistosoma mansoni thioredoxin glutathione reductase | Q962Y6 | purified TGR, DTNB reduction, TNB absorbance 405 nm | Potency, µM (series often up to 114 µM), for the others: at the highest dose activity change, negative = inhibition, most hits filed as inhibitors | actives 3% (n = 360,000); also: % is scaled to controls: 0 for no effect and ±100 for the full control effect; nearly all actives have a fitted effect of over 60% in size
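Kinetic colorimetric format: TGR-catalysed, NADPH-driven DTNB reduction monitored via TNB absorbance. Enzyme dispensed at 20 nM; compound exposure 15 min at room temperature before reaction start.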
NS1 inh: influenza NS1 inhibition; AID 2326; Potency, µM (top dose mostly 46.1 µM), for the others: at the top dose activity, positive = more growth; actives 0.4% (n = 270,000); calls by dose curve; also: actives are rising curves; nearly all actives have a fitted effect of over 50% in size
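Recovery from NS1-induced slow growth read by OD600 in budding yeast switched to galactose assay medium (pH 6.0, -URA) at 1:100 dilution. Compound 23 nl per well; the matching strain lacking NS1 serves as control.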
An asterisk follows results filed as active; ? = inconclusive; . = not tested or not shown; [ ] = another dose, or the depositor's remark. Only some compounds are listed: those with a hit (about 11% of all), similar ones and a draw of the others. Unless noted, calls follow the shape of the dose curve; as a rule, active = well fitted curve in the direction sought with a large enough effect; inconclusive = small, poorly fitted or top-dose-only effect, or another doubt; inactive = no such curve, though single readings can be large; an effect the other way counts as inactive or inconclusive. Potency is read from the fitted curve at half-maximal effect.

SMILES	Pf growth 96h	AMA1-RON2 inh	Pf growth 48h	Sm TGR inh	NS1 inh
C=C(C)C(=O)N1CC2(CC(c3cccc(NC(=O)COc4ccc(Cl)cc4)c3)=NO2)C[C@@H]1C(N)=O (stereo partly specified)	?	-4%	?	-4%	-11%
O=C(CN1C2=NCCN2c2ccccc21)c1ccco1	13µM*	-15%	.	9%[11.4 µM]	-14%
Cc1nc(-c2ccc(Cl)cc2)sc1C1(C)CC(c2ccc(C#N)cc2)=NO1 (stereo unspecified)	72%	-19%	-1%	-25%	-1%
Cc1nc([N+](=O)[O-])c(C(=O)OCc2ccccc2Br)n1C	2%	11%	28%	-1%	.
O=C1c2cc([N+](=O)[O-])cc3cc([N+](=O)[O-])cc(c23)C(=O)N1c1ccccn1	34%	-29%	-15%	50µM*	6%
Cc1ccc(C(=O)Nc2cccnc2)cc1S(=O)(=O)N1CCCCC1	2.1µM*	19%	?	-18%	-2%
O=C(NC1CC1)C1CC(=O)N(c2cccc(Cl)c2)C1 (stereo unspecified)	?	0%	10µM*	7.1µM*	28%
COc1ccc(/C=C2/Sc3ccc(C(=O)NCCN4CCCCCC4)cc3NC2=O)cc1	?	-23%	9.3µM*	2%	1%
Cc1cc(NC(=O)c2cccc(S(=O)(=O)N3CCCC3)c2)no1	-1%	0%	6%	-3%	-9%
O=C(O)C1C2CCC(C2)C1C(=O)NCCCn1ccnc1 (stereo unspecified)	105%	-12%	11%	-25%	-10%
C=Cn1ccnc1P(=S)(c1ccc(N(C)C)cc1)c1nccn1C=C	?	13%	-13%	12%	-6%
C[C@@H]1CCCCO[C@H](CN(C)C(=O)Nc2ccc3c(c2)OCO3)[C@H](C)CN([C@@H](C)CO)C(=O)c2cc(NS(=O)(=O)c3ccc(Cl)cc3)ccc2O1	.	-10%	.	.	.
CC(C(=O)OCC(=O)c1ccc(Br)cc1)N1C(=O)C2C3CCC(C3)C2C1=O (stereo unspecified)	12µM*	10%	24%	-14%	-5%
COC(=O)c1ccc(C2c3c(-c4ccccc4O)n[nH]c3C(=O)N2Cc2cccnc2)cc1 (stereo unspecified)	.	.	.	-4%	.
O=C(NCc1ccncc1)c1ccc(Cl)c(S(=O)(=O)N2CCOCC2)c1	-24%	-25%	?	-25%	0%
CN1C(=O)c2cccc(N(C)C)c2C1=O	-8%	?	-11%	1%	2%
CCOc1cc(CNc2cccc3ccccc23)cc(Br)c1OCC(=O)NC(C)(C)C	9.3µM*	-9%	.	-9%	19%
O=C(Nc1ccc2c(c1)OCCO2)NC1(C(F)(F)F)Oc2ccccc2O1	163%	-4%	.	40µM*	23%
Cc1csc(SCC(=O)N(C)C2CCS(=O)(=O)C2)n1 (stereo unspecified)	-1%	9%	?	7%	.
N#C/C(=C(/O)CCl)c1nc2c(s1)CCc1ccccc1-2	?	-15%	-14%	7.9µM*	-28%
CCc1nc2ccc(C(=O)N3CCN(c4ccccc4)CC3)cc2nc1CC	2.6µM*	-6%	-5%	8%	10%
O=C(Nc1cccc(-c2csc(Nc3ccccc3)n2)c1)c1cc([N+](=O)[O-])cc(C(F)(F)F)c1	?	0%	?	6%	23%
COc1ccc(NC(=O)Cn2c(=O)oc3cc(S(=O)(=O)N4CCC(C)CC4)ccc32)c(OC)c1	.	.	.	0%	.
Cc1c(NC(=O)CN2CCN(c3ccccc3)CC2)c(=O)n(-c2ccccc2)n1C	35%	3%	15%	9%	5%
CCCCCCCNC(=O)C1(CC2CC(c3ccc(Cl)cc3)=NO2)CCN(C(=O)c2cc(OCC)c(OCC)c(OCC)c2)CC1 (stereo unspecified)	0.33µM*	-4%	1.2µM*	0%	?
SMILES	Pf growth 96h	AMA1-RON2 inh	Pf growth 48h	Sm TGR inh	NS1 inh
O=C(NCC12CC3CC(CC(C3)C1)C2)c1cc2nc(-c3ccc(Cl)cc3)cc(C(F)(F)F)n2n1	.	.	.	5%	.
CCOC(=O)C(=CNc1cc(Cl)c(-c2ccco2)c(Cl)c1)C(=O)OCC	-110%	-7%	12µM*	-33%	5%
O=C(Cc1ccc2c(c1)OCO2)NN=Cc1ccc([N+](=O)[O-])o1	.	-19%	.	.	.
O=C(N/N=C/c1ccc(O)cc1)c1cc(-c2ccccc2)nc2ccccc12	1%	17%	16%	-12%	-2%
CCC(=O)NC(c1cc(Cl)c2cccnc2c1O)C1CC1 (stereo unspecified)	2.9µM*	.	3.7µM*	-22%	.
Cc1ccc2oc(C(=O)NCC3CCOCC3)c(C)c2c1	10µM*	-9%	29%	-19%	-2%
Cc1ccccc1CC1(CO)CCCN(Cc2ccn[nH]2)C1 (stereo unspecified)	12µM*	21%	2%	8%	-2%
